# PubChem BioAssay (EPA / NIEHS)
# Several values for one entry are separate records, joined by “and”; a condition that tells them apart may be missing. Equal entries are not always repeated. The source holds several records for some structures; these can differ, active in one and inactive in another. Activity calls are given as the source filed them. The calls were made as follows: active = hit-call score of the fitted dose curve at least 0.9, where 1 is the maximum; inactive = score below 0.9.
# Test: CCTE_Shafer_MEA_dev_per_burst_interspike_interval: CCTE's Neural Network Formation Assay for Burst Interspike Interval, Shafer Lab (AID 2284044);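 also: mean spike spacing inside bursts as AUC over recordings on days 5 7 9 12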;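 as to AC50: potency for a decrease of within-burst interspike interval below DMSO level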
# Procedure: CCTE_Shafer_MEA_dev assay is conducted using Axion Biosystems 48 well microelectrode array (MEA) plates and Maestro recording system. Each well of the MEA plate contains a grid of 16 microelectrodes embedded in the culture surface. Electrically active cells, such as neurons, can be cultured over the electrodes, and electrical activity in these cells can be recorded extracellularly. The spontaneous firing of neurons is captured from each electrode on a microsecond timescale providing both temporally and spatially precise data. […] The CCTE_Shafer_MEA_dev assay uses primary cultures of rat cortical neurons. Recordings are made on days post-plating 5, 7, 9 and 12. As these cultures mature over time, neural networks develop functional activity and form cohesive networks in which electrical activity can be highly coordinated. CCTE_Shafer_MEA_dev_per_burst_interspike_interval is 1 of 19 assay components of the CCTE_Shafer_MEA_dev assay. It measures the average time interval between spikes (action potential firings) within a single-electrode burst (temporally-clustered group of spikes) during a recording in a microelectrode array (MEA) using Axion Biosystems Maestro 768 channel amplifier with the AxIS adaptive spike detector. The mean inter-spike interval within bursts is averaged across the actively bursting electrodes to report a well-mean value. To collapse across multiple recordings made on days post-plating 5, 7, 9 and 12, the trapezoidal area-under-the-curve of the component is calculated.Data from the assay component CCTE_Shafer_MEA_dev_per_burst_interspike_interval was analyzed into 1 assay endpoint. This assay endpoint, CCTE_Shafer_MEA_dev_per_burst_interspike_interval, was analyzed in the negative analysis fitting direction relative to DMSO as the negative control and baseline of activity. Using a type of functional reporter, gain or loss-of-signal activity can be used to understand electrical activity.
# On the day prior to culture, each well was coated thoroughly with 150 uL of 0.05% polyethyleneimine (PEI, Sigma Cat P3143) in 50 mM HEPES (Sigma Cat H7523) at a pH of 8. The plate was incubated at 37C for one hour. PEI was rinsed out with 500 uL of sterile water three times. Plates were stored at 4C until the day of culture. This culture was plated at a seeding density of 1.5 x 10^5 cells/well on a 48-well MEA plate, prepared as described above. Cells were administered via a 25 uL media/laminin ([…]; Sigma Cat L2020-1MG) drop directly onto the microelectrode array, as adding the cells with the laminin results in better attachment than pre-coating with laminin. After 2 hours, an additional 475 uL of cortical media was added and the cells returned to the incubator. Exposure starts at day 0 of plating and is continued over twelve days of network development until the experiment is terminated. Cells are fed with fresh medium on DIV 5 and 9, following the recordings on those days. The entire volume of media in the well is exchanged and any vehicle or compound treatment is renewed. Complete details are found in OP-NHEERL/ISTD/SBB/TJS/2015-03-r0 (available on request, email shafer.tim@epa.gov). Measurement of the electrical activity is non-invasive, and recordings can be made from the same plate over multiple different days of the culture. In cortical neurons, this allows for the measurement of extracellular action potentials over the period during which networks form in the MEA plate.
Compound,outcome,AC50
O=C(O)C(F)(F)C(F)(F)C(F)(F)C(F)(F)C(F)(F)C(F)(F)C(F)(F)C(F)(F)C(F)(F)C(F)(F)F,inactive,–
CCOP(=S)(OCC)Oc1nc(Cl)c(Cl)cc1Cl,inactive,15.7 µM (active) and 5.07 µM (active)
ClC1(Cl)C2(Cl)C3(Cl)C4(Cl)C(Cl)(Cl)C5(Cl)C3(Cl)C1(Cl)C5(Cl)C24Cl (configuration not stated),–,1.58 µM (active)
Cn1sc(Cl)cc1=O,–,7.73 µM (active)
CCC(=O)C(CC(C)N(C)C)(c1ccccc1)c1ccccc1 (configuration not stated),–,6.65 µM (active)
O=C1C2(Cl)C3(Cl)C4(Cl)C(Cl)(Cl)C5(Cl)C3(Cl)C1(Cl)C5(Cl)C24Cl (configuration not stated),–,10 µM (active)
CC(C)(C)c1cc(O)ccc1O,inactive,–
C=C(C)C(=O)[O][Sn]([CH2]CCC)([CH2]CCC)[CH2]CCC,–,0.0336 µM (active)
O=C(O)C(F)(F)C(F)(F)C(F)(F)C(F)(F)C(F)(F)C(F)(F)F,inactive,–
COP(=O)(OC)O/C(=C\Cl)c1cc(Cl)c(Cl)cc1Cl,inactive,–
CC(=O)[O][Hg][c]1ccccc1,–,0.0154 µM (active)
